Measurements: PubChem BioAssay AID651800 (The Scripps Research Institute Molecular Screening Center, 2012)
Among all 360,000 compounds or so, about 1,300 (0.36%) were called active. The list comes from a sample in which actives are over-represented; it also holds similar structures and randomly drawn compounds. Values without a mark were called inactive. Rule as the data show it: active = inhibition above about 19%; inactive = the rest.

test system: T-cell receptor (TCR); experiment: small molecules blocking TCR binding to CD3 – biochemical, fluorescence, TAMRA-labeled TCR probe, primary screen (AID 651800); conditions: at 9.4 µM, stronger effect = higher value;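 also: recombinant mutant TCR 2C K166C tagged with TAMRA read by polarization; 0% = receptor in buffer alone and 100% = receptor with positive control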

Row | SMILES | inhibition
1 | Nc1nc2c(ncn2[C@@H]2O[C@H](C(=O)N[C@@H](Cc3ccccc3)C(=O)NCc3ccccc3)[C@@H](O)[C@H]2O)c(=O)[nH]1 | -1.96%
2 | COC(=O)N1Cc2ccnnc2CC1c1ccccc1Br (centres undefined) | 12%
3 | Cc1cc(C)c(NC(=O)CN2C(=O)NC(Cc3ccccc3)C2=O)c(C)c1 (centres undefined) | -1.72%
4 | CCOc1cc(/C=N/NC(=O)c2cccc(S(=O)(=O)N3CCOCC3)c2)ccc1OCC(=O)N(C)C | -6.38%
5 | Cc1cc2c(nc1C)CCCN2C | -1.06%
6 | C=CC1=C(C(=O)O)N2C(=O)[C@@H](NC(=O)/C(=N\OCC(=O)O)c3csc(N)n3)[C@H]2SC1 | 4.98%
7 | O=C1[C@@H](c2ccccc2)[C@@H](c2ccccc2)N1c1ccccc1 | 4.73%
8 | Cc1nc(NC(=O)C(C)(C)C)sc1[N+](=O)[O-] | -8.33%
9 | C(=N/N1CCN(c2ccccc2)CC1)/c1cccs1 | 4.89%
10 | CCCN1C(=O)c2[nH]nc(-c3ccccc3)c2C1c1ccccc1 (centres undefined) | 1.37%
11 | CCOc1[nH]n(-c2ccc(Cl)cc2)c(=O)c1C=Nc1ccc(O)cc1 | 28% (active)
12 | Clc1cccc2c1C1CC2CCN1Cc1ccccc1 (centres undefined) | -2.68%
13 | Cc1ccc(C(=O)N/C(=C\c2cccs2)C(=O)NCCc2ccccn2)cc1C | 2.48%
14 | Cc1ncc(CO)c(/C=N/NC(=O)c2cccc(S(=O)(=O)N3CCCC3)c2)c1O | 27.1% (active)
15 | C[C@H](CO)N1C[C@H](C)[C@@H](CN(C)C(=O)Nc2ccccc2F)OCc2cn(nn2)CCCC1=O | 4.97%
16 | Cc1cccc(C(=O)Nc2ccc(C(=O)/C=C/c3cccs3)cc2)c1 | 19.4% (active)
17 | CCCCc1ccc(NC(=O)CN2C(=O)NC(Cc3ccccc3)C2=O)cc1 (centres undefined) | -0.34%
18 | O=C(NCc1ccccc1)[C@H]1CCCN1C(=O)[C@H]1CCCN1C(=O)N1CCOCC1 | 4.79%
19 | CCN(CC(=O)Nc1ccc2c(c1)OCO2)S(=O)(=O)c1ccccc1 | -7.59%
20 | OC(c1ccccc1)(c1ccccc1)C1CCN(CCCOc2ccc(-c3ccsc3)cc2)CC1 | 2.16%
21 | COC(=O)[C@]12C[C@H](CC(=O)NCc3cccc(C(F)(F)F)c3)C(=O)N(Cc3ccc4c(c3)OCO4)C1=C[C@H](COCc1ccccc1)O[C@@H]2C | 0.9%
22 | COCCCNC(=S)NNC(=O)C(O)(c1ccccc1)c1ccccc1 | 24.9% (active)
23 | CCOC(=O)C1=C(C(=O)OCC)C2N(Cc3ccc(C#N)cc3)c3ccccc3[C@@]23C[C@@H](C(=O)OC)N(S(=O)(=O)c2ccc(F)cc2)C3=N1 (some centres undefined) | -0.94%
24 | CN(C)[C@@H]1C(=O)C(C(N)=O)=C(O)[C@@]2(O)C(=O)C3=C(O)c4c(O)ccc(Cl)c4[C@@H](O)[C@H]3C[C@@H]12 | 21.1% (active)
25 | CCCCCCc1cc2cc(-c3nnc(-c4cccc(OC)c4)o3)c(=O)oc2cc1O | -0.99%
26 | CCCCCCCCN1C(=O)[C@@H](CC(=O)N2CCN(C(=O)OCC)CC2)C[C@@]2(C(=O)OC)C1=C[C@H](C1CCCC1)O[C@@H]2C | 6.64%
27 | C=CC1=CCN(S(=O)(=O)C(C)(C)C)[C@@H]1CCO | 5.24%

Row | SMILES | inhibition
28 | COc1ccccc1CCC(=O)NNC(=O)c1ccncc1 | 1.16%
29 | COC(=O)[C@]12C[C@H](CC(=O)N3CCN(C(=O)C4CC4)CC3)C(=O)N(Cc3ccc4c(c3)OCO4)C1=C[C@H](C(C)(C)C)O[C@@H]2C | 3.03%
30 | CCOC(=O)c1ccc(NC(=O)CNC(=O)c2ccco2)cc1 | -5.65%
31 | O=C(Nc1cccc2ccccc12)NC1CC1 | 10.8%
32 | COC(=O)C1=C(C)N(Cc2cccc(C(F)(F)F)c2)C(=NCc2ccccc2)NC1c1ccc(Cl)cc1 (centres undefined) | 7.39%
33 | CCOCC(=O)NCc1ccc2c(c1)cc(C)n2C | 28.4% (active)
34 | O=C(Nc1cccc(-c2nc3ccccc3[nH]2)c1)c1ccc(C(=O)Nc2cccc(-c3nc4ccccc4[nH]3)c2)cc1 | 26.7% (active)
35 | CC(=O)C1=C(C)N(Cc2ccccc2)C(=S)NC1c1cccc(Br)c1 (centres undefined) | -1.04%
36 | CCOc1ccc(N/C(N)=N/c2nc(C)c(C)c(=O)[nH]2)cc1 | 4.59%
37 | COc1cc(C(=O)NCC2(c3ccccc3)CCCC2)ccc1OC(C)C | 35.4% (active)
38 | COc1ccccc1Cc1c(-c2ccc(F)cc2)nc2ccc(C)cn12 | -1.71%
39 | C[C@@H](CN1C2=NC[C@@H](Cc3ccccc3)N2C[C@H]1Cc1ccc(O)cc1)NC(=O)CCC1CCCCC1 | -8.44%
40 | COC(=O)c1c(-c2ccc(OC)cc2)c2c(c3c4ccccc4n(S(=O)(=O)c4ccc(C)cc4)c13)C(=O)N(C)C2 | 0.77%
41 | COc1ccc(SSc2ccc(OC)cc2C(=O)O)c(C(=O)O)c1 | 5.64%
42 | Cc1ccccc1C(=O)N[C@H](C(=O)N1CCC[C@H]1C(=O)NCc1ccccc1)C(C)C | 2.94%
43 | Cc1ccc(CNC(=O)COc2ccc3c(c2)CCC3)cc1 | 1.31%
44 | COC(=O)C1=C(C)N(Cc2ccccc2C(F)(F)F)C(=NCC2CC2)NC1c1cccc(Cl)c1 (centres undefined) | 5.09%
45 | CCN(CC)CCCC(C)n1c2nc(=O)[nH]c(=O)c-2nc2cc(Cl)ccc21 (centres undefined) | 54.6% (active)
46 | Nc1nc(CC(=O)CSc2ccc(Cl)cc2)nc(Nc2ccc(F)cc2)n1 | 4.84%
47 | Cc1cc2occ(CC(=O)NNC(=O)c3ccccc3F)c2cc1C | 2.71%
48 | O=C(O)c1ccc(-n2nc(-c3ccccc3)c3ccccc3c2=O)cc1 | -0.55%
49 | Cc1cc(OCCCC(=O)Nc2cc(S(=O)(=O)N3CCOCC3)ccc2N2CCOCC2)ccc1Cl | 0.46%
50 | COC(=O)[C@]12C[C@H](CC(=O)NCCc3ccccc3OC)C(=O)N(Cc3ccccc3)C1=C[C@H](C(C)C)O[C@@H]2C1CC1 | 0.38%
51 | COc1ccc(CC(=O)N/N=C/c2cc([N+](=O)[O-])cc(Br)c2O)cc1 | 37.3% (active)
52 | COc1ccccc1C(=O)NNC(=O)CCN1C(=O)/C(=C\c2ccccc2)SC1=S | 23.9% (active)
53 | O=C(NCC(O)c1nc2ccccc2[nH]1)c1ccc(Br)cc1 (centres undefined) | 4.63%
54 | COc1cccc(CNC(=O)[C@H]2CCCN2C(=O)[C@H]2CCCN2C(=O)c2ccc(F)cc2)c1 | 5.75%
